Results: PubChem BioAssay AID938 (National Center for Advancing Translational Sciences (NCATS), 2007)
“And” between values parts separate entries of the source, which are not always exact repeats. Identical values can stand only once. The whole screen tested about 73,000 compounds, of which about 1,800 (2.5%) were called active. Where a call stands in place of a potency, no number is given. Another 13% or so got no clear call; they are omitted. The sample holds actives, similar compounds and a random draw of the others, so the mix is not that of the screen. Unmarked numbers belong to inactive results. Calls follow the shape of the dose curve; as a rule, active = well fitted activation curve with a large enough effect; inconclusive = small, poorly fitted or top-dose-only effect; inactive = no such curve, though single readings can be large or run the other way.

Assay: qHTS Assay for Agonists of the Thyroid Stimulating Hormone Receptor: Activators of Intracellular cAMP Concentrations in Parental HEK 293; also: nearly all actives have a fitted effect of over 55% in size
Conditions: parental HEK293 CNG cAMP sensor, membrane potential fluorescence; series mostly up to 57.1 µM
Outline: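 Parental HEK 293 cells stably expressing a modified CNG channel (no TSHR) report cAMP rise as membrane depolarization. Membrane potential dye with 100 uM RO 20-1724 was loaded for 60 min at room temperature, then compound added for 30 min; fluorescence read at 590 nm.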
Potency is read from the fitted curve at half-maximal effect.

Structure (SMILES) | Potency | activation
O=C(CSc1n[nH]c(-c2cccnc2)n1)Nc1ccnc2ccccc12 | inactive | 
COc1ccc(OCc2cccc(C(=O)N3CCCC3)c2)cc1 | inactive | 
O=S(=O)(NCC1CCCO1)c1ccc2ccccc2c1 (configuration not stated) | inactive | 
O=C(Nc1ccccc1N1CCN(c2ccccc2)CC1)c1cccc(F)c1 | 3.98 µM (active) | 
CCc1cc(=O)oc2cc(OCC(=O)N3CCCc4ccccc43)ccc12 | inactive | 
COc1ccc(-c2nc3cnc(N(C)C)nc3n(Cc3cccs3)c2=O)cc1 | inactive | 
COC(=O)c1ccc(C2C3=C(Nc4nnnn42)c2ccccc2OC3)cc1 (configuration not stated) | 12.6 µM (active) | 
COc1ccc(OC)c(C(=O)c2coc3ccc(OC)cc23)c1 | 10 µM (active) | 
CCOC(=O)C(C(=O)OCC)C(C#N)c1ccccc1 (configuration not stated) | inactive | 
CCc1cccc(C)c1NC(=O)CSc1nnc(-c2ccco2)n1N | inactive | 
O=P(O)(CN1CCCCC1)CN1CCCCC1 | inactive | 
CCC(C)(C)n1nnnc1C(c1cccs1)N1CCN(c2nc3ccccc3s2)CC1 (configuration not stated) | 3.16 µM (active) | 
Cc1nn(Cc2ccccc2)c(Cl)c1C(=O)OC1CCOC1=O (configuration not stated) | inactive | 
COC(=O)[C@@H](NC(=O)NCc1cccc(OC)c1)C(C)C | inactive | 
c1ccc(-n2nnnc2N2CCOCC2)cc1 | inactive | 
Fc1ccc(OCc2nn3c(Cn4nnc5ccccc54)nnc3s2)cc1 | inactive | 
C=CCc1cccc2cc(C(=O)OCC)c(=O)oc12 | inactive | 
CC(=O)N1[C@H](C)C=C[C@]1(Cc1ccccc1)C(=O)NCc1ccccn1 | inactive | 
COc1cccc(Cn2c(=O)c(C)nc3cnc(Oc4ccccc4)nc32)c1 | 12.6 µM (active) | 
Cc1ccc(Cn2c(NC(=O)c3ccco3)nc3ccccc32)cc1 | 25.1 µM (active) | 
CCCC[C@@H]1C[C@H]1C(NC(=O)c1ccco1)c1ccc(C(=O)OC)cc1 (some centres not stated) | 25.1 µM (active) | 
CN(C(=O)CSc1nnnn1-c1ccccc1)C1CCCCC1 | inactive | 
CNc1nc(-c2ccccc2OC)nc2ccccc12 | inactive | 

Structure (SMILES) | Potency | activation
O=C(CNCCO)NC12CC3CC(CC(C3)C1)C2 | inactive | 
CC(C)c1ccc2c([Si](C)(C)C)c3c(nc2c1)-c1cccc(=O)n1C3 | inactive | 
Cc1ccc2c(c1)c1ncn(CCC3=CCCCC3)c(=O)c1n2C | inactive | 
Cc1cccc(C)c1NC(=O)CCCSc1nnc(-c2ccco2)n1-c1ccccc1 | 20 µM (active) | 
COC(=O)[C@@]1(Cc2ccc(F)cc2)[C@@H]2[C@@H](CC(=O)[C@H]2CC(=O)C(=O)N2CCCC2)CN1C(=O)c1ccccc1 | inactive | 
C[C@@H]1O[C@@H](O[C@@H]2[C@@H](O)[C@H](OCCc3ccc(O)c(O)c3)O[C@H](CO[C@@H]3O[C@H](CO)[C@@H](O)[C@H](O)[C@H]3O)[C@H]2OC(=O)/C=C/c2ccc(O)c(O)c2)[C@H](O)[C@H](O)[C@H]1O | inactive | 
CCC(C)(C)N=C(NC#N)Nc1cccnc1 | inactive | 
COC(=O)[C@@H]1CC[C@H](C)[C@@H](c2ccc(C)cc2)N1C(=O)c1ccc(/C=N\O[C@@H](C)c2cn([C@H](CO)Cc3ccccc3)nn2)cc1 |  | 9.66% [at 11.4 µM] and 5.24% [at 11.4 µM]
CC(C)NC(=O)CCCn1c(=S)[nH]c2cc3c(cc2c1=O)OCO3 | inactive | 
O=C(Nc1c(-c2ccccc2)nc2c(Br)cc(Br)cn12)c1ccco1 | 20 µM (active) | 
O=C(CC1CCCCC1)Nc1c2c(nn1-c1ccc(F)cc1)CS(=O)(=O)C2 | 15.8 µM (active) | 
COc1ccc(CCN2CNc3c(c(=O)n(C)c(=O)n3C)C2)cc1OC | inactive | 
Cc1ccc(S(=O)(=O)Cn2nnnc2CN2CCN(Cc3ccc4c(c3)OCO4)CC2)cc1 | inactive | 
CCC[C@@H]1C[C@@]1(CCC)C(NC(=O)c1ccc(-c2ccccc2)cc1)c1cccc(Cl)c1 (some centres not stated) | inactive | 
N#CCCN1CCN(S(=O)(=O)c2ccc(S(=O)(=O)NC3CC3)cc2)CC1 | inactive | 
C=CCOC(=O)C(C(C)=O)C(NC(=O)OC)c1ccccc1 (configuration not stated) |  | 4.24% [at 11.4 µM]
O=C1C[C@@H](O)[C@@H](O)[C@H]2[C@@H]3C(=O)N(Cc4ccc5c(c4)OCO5)C(=O)[C@@H]3CC[C@H]12 |  | 0.478% [at 11.4 µM] and -2.17% [at 11.4 µM]
CN1CCC2(CC1)NC(=O)NC2=O | inactive | 
O=C(Nc1ccccc1)N[C@H]1C[C@H](C(=O)O)Nc2cc(Cl)cc(Cl)c21 | inactive | 
Cc1ccc(C)c(N2CCN(C(=O)CCc3nc4ccccc4[nH]3)CC2)c1 | inactive | 
CN(C)CCCCNC(=O)c1ccc(Cc2nc3ccccc3[nH]2)cc1 | inactive | 
CCOC(=O)C1CCN(c2ncnc3c2oc2ccc(Br)cc23)CC1 | 25.1 µM (active) | 
O=C(Nc1ccc(S(=O)(=O)N2CCCCC2)cc1)c1cnccn1 | inactive | 

Structure (SMILES) | Potency | activation
O=C(CC1(O)C(=O)N(CN2CCOCC2)c2ccccc21)c1ccccc1 (configuration not stated) | inactive | 
CCC(C(=O)NC1CCCC1)N(C(=O)c1snc(C(N)=O)c1N)c1ccc2c(c1)OCCO2 (configuration not stated) | 25.1 µM (active) | 
Cc1ccccc1NC(=O)c1cc(S(=O)(=O)N2CCOCC2)cs1 | inactive | 
O=C(O)CCCCC(=O)O | inactive | 
COCCCNC(=O)CCc1nc2cccnc2n1Cc1ccc(OC)cc1 | inactive | 
CCC(c1nnnn1C1CCCC1)N1CCN(C(=O)c2ccco2)CC1 (configuration not stated) | inactive | 
CO[C@H]1COC(=O)[C@@H](OCc2ccccc2)/C=C\[C@H](C)[C@@H](OC)COC(=O)[C@H](OCc2ccccc2)/C=C\[C@@H]1C |  | -2.98% [at 11.4 µM]
Fc1ccc(-c2nnc3sc(-c4ccc5c(c4)OCO5)nn23)cc1 | inactive | 
CN(C(=O)c1ccccn1)c1nnc(-c2ccccn2)s1 | inactive | 
Cn1c(=O)c2c(nc(CN3CCOCC3)n2Cc2ccccc2)n(C)c1=O | inactive | 
CCOc1ccc(C(CC(=O)O)NC(=O)COc2ccccc2)cc1 (configuration not stated) | inactive | 
COCCn1c(SCC(=O)Nc2cc(Cl)ccc2OC)nc2c(c1=O)SC(C)C2 (configuration not stated) | inactive | 
CCn1cc(C(=O)NCc2ccc3c(c2)OCO3)c2cc(OC)c(OC)cc2c1=O | inactive | 
O=C(c1csnn1)N1CCC2(CC1)CN(c1ncccn1)C2 | inactive | 
O=S(=O)(c1cccs1)N1CCN(Cc2ccccc2)CC1 | inactive | 
c1ccc(Oc2ccccc2)cc1 | inactive | 
CCOC(=O)c1ccc(NC(=O)CS(=O)(=O)c2cn(CC)c3ccccc23)cc1 | inactive | 
CCCN(CCC)C(=O)C1c2ccccc2Oc2ccccc21 | 12.6 µM (active) | 
Brc1cc(Br)c(Oc2cc(Br)c(Br)cc2Br)cc1Br | inactive | 
CC(Cc1ccccc1)C(=O)N(C)Cc1ccccc1 (configuration not stated) | inactive | 
C=CCn1c(COc2ccccc2)nnc1SCC(=O)NCC(=O)OCC | inactive | 
CCC[C@H]1C(=O)N2C(N(C)C)=Nc3ccc(C)cc3N2C1=O | inactive | 
COC(=O)C(C(=O)OC)[C@@H]1CCCC(=O)C1 |  | 4.23% [at 11.4 µM]

Structure (SMILES) | Potency | activation
CCn1nc(NC(=O)c2ccco2)c2cc3ccc(C)cc3nc21 | inactive | 
CC(C)N(C(=O)COC(=O)c1ccccc1C(=O)N1CCN(c2ccc(F)cc2)CC1)C(C)C | inactive | 
CCOC(=O)c1ccc(COC(=O)c2cc(=O)[nH]c3ccccc23)o1 | inactive | 
CC(C)N(CCNC(=O)c1ccc(-n2c(=O)c(=O)[nH]c3ccccc32)cc1)C(C)C | inactive | 
O=C(CSc1nnc(-c2cccs2)n1Cc1ccco1)c1ccc2c(c1)OCO2 | 31.6 µM (active) | 
COc1cccc([C@H]2Oc3ccc(OC)cc3/C(=N\OCC[C@@H]3C=C[C@H](OC(C)=O)[C@H](COC(C)=O)O3)[C@@H]2O)c1 |  | 1.81% [at 11.4 µM]
COc1ccc(C2C(C(=O)Nc3ccccc3OC)=C(C)Nc3nnnn32)c(OC)c1 (configuration not stated) | inactive | 
c1ccc(-c2cc(-c3nnc4sc(-c5ccccn5)nn34)[nH]n2)cc1 | 25.1 µM (active) | 
C=CC(=O)c1ccc2ccccc2c1 | inactive | 
Cc1noc(C)c1-c1cc(NCc2cccnc2)ncn1 | inactive | 
COc1ccccc1CNCc1cccs1 | inactive | 
CCC(c1nnnn1Cc1ccco1)N(Cc1cc2cc(OC)ccc2[nH]c1=O)C1CCCCC1 (configuration not stated) | 10 µM (active) | 
CCOC(=O)[C@]1(C(/C=C/c2ccco2)NC(=O)OC)CCCC1=O (some centres not stated) |  | 0.322% [at 11.4 µM]
CC(=O)N1CCN(c2ccc(NCc3ccc(C(C)C)cc3)cc2)CC1 | 3.98 µM (active) | 
Cc1cc(C)n(C(=O)c2ccc(C)c(S(=O)(=O)N3CCOCC3)c2)n1 | inactive | 
O=C1c2ccccc2C(O)N1Cc1ccccc1Cl (configuration not stated) | inactive | 
COc1ccc(COC(=O)N/N=C2/C[C@@H](O)[C@@H](O)[C@@H]3[C@@H]4C(=O)N([C@@H](C)c5ccccc5)C(=O)[C@H]4CC[C@@H]23)cc1 |  | -0.62% [at 11.4 µM]
c1ccc(-c2oc3ncnc(N4CCOCC4)c3c2-c2ccccc2)cc1 | 15.8 µM (active) | 
Cc1cc2c(cc1C)NC1=C(N2)O[C@H](c2c[nH]c3ccc(COc4ccccc4)cc23)C1=O |  | 3.07% [at 11.4 µM]
COc1ccc(NC(=O)N2CC3(CCN(C(=O)c4cccn4C)CC3)C2)cc1 | inactive | 
Cn1nnc(NC(=O)CSc2ncn[nH]2)n1 | inactive | 
CCOC(=O)N1CCN(C(=O)c2ccc(CN(c3ccc(C)c(C)c3)S(C)(=O)=O)cc2)CC1 | inactive | 
Cc1ccnc(N)c1 | inactive | 
